Measured values: PubChem BioAssay AID2253 (Southern Research Specialized Biocontainment Screening …, 2010)
About 1,300 (59%) of roughly 2,200 compounds were called active. The rule behind the calls is not given here. So high a share suggests a set chosen from earlier hits. A selection follows. Entries with a potency or affinity are not part of this list.

experiment: THP-1 cell cytotoxicity, dose response, cytotoxicity control for Salmonella PhoP regulon inhibitors, S. typhimurium screen hits (AID 2253); conditions: THP-1 viability, CellTiter-Glo luminescence, 72 h; series mostly up to 50 µM

Row | Compound | outcome
1 | C=CCSc1nnc(-c2ccc(Cl)cc2Cl)o1 | inactive
2 | COc1c(N2CCN(C(=S)Nc3ccc(F)cc3)C(C)C2)c(F)cc2c(=O)c(C(=O)O)cn(C3CC3)c12 (configuration not stated) | inactive
3 | COc1c(N2CCN(C(=S)NC3CC4CCC3C4)C(C)C2)c(F)cc2c(=O)c(C(=O)O)cn(C3CC3)c12 (configuration not stated) | inactive
4 | COc1c(N2CCNC(C)C2)c(F)cc2c(=O)c(C(=O)O)cn(C3CC3)c12 (configuration not stated) | inactive
5 | CNC(=S)N1CCN(c2c(F)cc3c(=O)c(C(=O)O)cn(C4CC4)c3c2OC)CC1C (configuration not stated) | inactive
6 | CC(=O)Nc1c(C#N)c(C(C)(C)C)cn1C | inactive
7 | COc1ccc(S(=O)(=O)N2Cc3ccccc3CC2C(=O)N2CCOCC2)cc1OC (configuration not stated) | inactive
8 | COc1ccc(N(CC(=O)Nc2ccccc2SC)S(C)(=O)=O)cc1OC | inactive
9 | CCN1C(=O)/C(=C/N2CC(C)CC(C)C2)SC1=S (configuration not stated) | inactive
10 | Cc1ccc(NC2CC(=O)N(Cc3ccccc3)C2=O)cc1 (configuration not stated) | inactive
11 | CCc1ccc(NC(=O)c2noc3c2CCc2ccccc2-3)cc1 | inactive
12 | Cc1ccc(N2C(=O)CC(n3ccnc3)C2=O)cc1C (configuration not stated) | inactive
13 | COc1ccc2cc(C)c3nnc(SCC(=O)Nc4nc(-c5ccccc5)cs4)n3c2c1 | inactive
14 | CN(C)CC(=O)Nc1nc(-c2ccccc2)cs1 | inactive
15 | CS(=O)(=O)c1ccc([C@@H](O)[C@@H](CO)NC(=O)C(Cl)Cl)cc1 | inactive
16 | CCOCc1nnc(NC(=O)COC)s1 | inactive
17 | CC(NC(=O)CSc1nc2c(cc1C#N)CN(C)CC2)c1ccccc1 (configuration not stated) | inactive
18 | COc1cccc(C=NCCNC(=O)c2nonc2N)c1O | inactive
19 | O=C1CCc2cc(S(=O)(=O)N3CCN(c4cccc(Cl)c4)CC3)ccc2N1 | inactive
20 | CCN(CC)c1ccc(/C=C(\C#N)C(=O)NCc2ccco2)cc1 | inactive
21 | CCOC(=O)C1CCCN(S(=O)(=O)c2ccc(Br)c(OC)c2)C1 (configuration not stated) | inactive
22 | CCn1cc(C(=O)O)c(=O)c2cc(F)c(N3CCN(C(=S)Nc4ccc(OC)cc4)CC3)cc21 | inactive
23 | C/C(Nc1ccc(F)cc1)=C(/C#N)C(N)=O | inactive

Row | Compound | outcome
24 | Cc1cc(-c2c(C)n([O-])c(C)c(C)[n+]2=O)ccc1F | inactive
25 | CCC(Sc1ncccc1C(=O)OC(C)C)C(=O)N1CCOCC1 (configuration not stated) | inactive
26 | Cc1cc(NC(=O)c2cnn3cccnc23)no1 | inactive
27 | CCn1cc(C(=O)NCCCO)c(=O)c2cc(F)c(N3CCN(C)CC3)cc21 | inactive
28 | O=c1[nH]c(CSc2nnc(NCCCN3CCOCC3)s2)nc2cc(Cl)ccc12 | inactive
29 | C=CC#CC[N+]1(CC#Cc2ccccc2)CCOCC1 | inactive
30 | CN1CCCC(OC(=O)c2ccc(Cl)cc2)C1 (configuration not stated) | inactive
31 | O=C(O)/C=C/C(=O)Nc1cccc(C(F)(F)F)c1 | inactive
32 | FC(F)(F)c1cccc(NC(=S)NCCN2CCOCC2)c1 | inactive
33 | c1ccc(-c2nnc(SCCC3OCCCO3)o2)cc1 | inactive
34 | Cc1cc(-c2csc(NC(=O)c3ccc(C#N)cc3)n2)c(C)n1Cc1ccco1 | inactive
35 | Cc1ccc(CNC(=O)C2CCCN(S(=O)(=O)c3c(C)noc3C)C2)cc1 (configuration not stated) | inactive
36 | Cc1cccc(-n2c(N)cc(=O)[nH]c2=S)c1C | inactive
37 | Cc1cc(C)c(NC(=O)c2cn3c4c(c(N5CCN(C)CC5)c(F)cc4c2=O)OCC3C)c(C)c1 (configuration not stated) | inactive
38 | Cc1ccc(N2C(=O)CC(Nc3ccccc3)C2=O)cc1 (configuration not stated) | inactive
39 | CC1(C)CC(=O)C(C(=O)/C=C/NCCc2ccccc2)C(=O)C1 | inactive
40 | COc1cc(C2C(C(=O)c3ccc(C)o3)=C(O)C(=O)N2CCc2ccccc2)ccc1O (configuration not stated) | inactive
41 | c1ccc(COc2cccc(CN3CCN(c4ccccn4)CC3)c2)cc1 | inactive
42 | O=c1[nH]c(CN2CCCCC2)nc2ccccc12 | inactive
43 | CCCC(=O)c1c[nH]c(C(=O)NCCCN2CCOCC2)c1 | inactive
44 | CCOc1ccc(S(=O)(=O)NNC(=S)Nc2ccc(Br)cc2)cc1 | inactive
45 | O=C(CSc1nc2ccccc2o1)Nc1ccc(N2CCOCC2)c(Cl)c1 | inactive
46 | O=C(CSc1nc2ccccc2o1)Nc1ccc(N2CCOCC2)cc1 | inactive

Row | Compound | outcome
47 | CCCCC(=O)NCCNC(=O)c1cc(OCC(F)(F)F)ccc1OCC(F)(F)F | inactive
48 | COc1ccc(-c2ccc(-c3noc(-c4cccs4)n3)c(OC)n2)cc1 | inactive
49 | Cc1noc(C)c1CSc1nc2ccccc2nc1NS(=O)(=O)c1ccc(Cl)cc1 | inactive
50 | Fc1cccc(NCc2cn3ccccc3n2)c1 | inactive
51 | COc1ccc(CN2C(=O)Cc3c2nc(N)c2c(N)nc(N4CCCCC4)c(C#N)c32)cc1 | inactive
52 | CCn1cc(C(=O)O)c(=O)c2cc(F)c(N3CCN(C(=S)NC(=O)c4ccccc4F)CC3)cc21 | inactive
53 | CCCNC(=O)c1cn(CC)c2cc(N3CCN(C)CC3)c(F)cc2c1=O | inactive
54 | CCCCNC(=O)c1cn(CC)c2cc(N3CCN(C)CC3)c(F)cc2c1=O | inactive
55 | CCn1cc(C(=O)O)c(=O)c2cc(F)c(N3CCN(C(=S)NC(=O)c4ccccc4)CC3)cc21 | inactive
56 | N#C/C=C(/N)c1ccc(Br)cc1 | inactive
57 | Oc1ccccc1-c1nc(/C=C/c2ccccc2)nn1-c1ccccc1 | inactive
58 | CCn1cc(C(=O)O)c(=O)c2cnc(N3CCNCC3)nc21 | inactive
59 | N#Cc1c(N)n[nH]c1-c1cc2c([nH]1)CCCC2 | inactive
60 | O=C(CSc1ccc(Cl)cc1)Nc1ccccc1N1CCN(C(=O)c2ccc(Cl)cc2)CC1 | inactive
61 | O=C(CCN1C(=O)C2C3C=CC(C3)C2C1=O)N1CCN(c2cccc(Cl)c2)CC1 (configuration not stated) | inactive
62 | CN(C(=O)c1cccc(C#N)c1)c1nnc(-c2cnccn2)s1 | inactive
63 | NC(=O)N1OCC2COc3ccc4ccccc4c3C21 (configuration not stated) | inactive
64 | COc1c(N2CCN[C@H](C)C2)c(F)cc2c(=O)c(C(=O)O)cn(C3CC3)c12 | inactive
65 | COC(=O)c1sccc1NC(=O)c1csc2c1CCCC2 | inactive
66 | COc1cc(C2Nc3cccc4cccc(c34)N2)cc(OC)c1OC(C)=O | inactive
67 | CC(=O)Oc1c2occc2cc2ccc(=O)oc12 | inactive
68 | CCOc1ccc2nc(COC(=O)c3ccco3)c(C(C)=O)[n+]([O-])c2c1 | inactive
69 | CC1=CC(C)(C)n2c(O)c(C3=NC(=S)NC3=O)c3cc(OC(=O)c4cccc5ccccc45)cc1c32 | inactive

Row | Compound | outcome
70 | COC(=O)c1cn(C(=O)c2cccs2)c2ccccc12 | inactive
71 | Cc1nc(-c2ccccn2)sc1C(=O)Nc1ccc(F)cc1F | inactive
72 | Cc1c(NS(=O)(=O)c2ccccc2)c(=O)n(-c2ccccc2)n1C | inactive
73 | Cc1cc2cc(CNS(=O)(=O)c3ccc4ccccc4c3)ccc2n1C | inactive
74 | C=CCSc1ncnc2sc(C)c(C)c12 | inactive
75 | c1ccn2c(CNc3ncnc4sccc34)nnc2c1 | inactive
76 | N/C(=N\OC(=O)c1cccs1)C1(c2ccc(Cl)cc2Cl)CC1 | inactive
77 | COc1ccc(C(C)=O)c2c(O)cccc12 | inactive
78 | Cc1ccc(C2NNC(=O)C2NC(=O)c2ccccc2)cc1 (configuration not stated) | inactive
79 | Cc1ccc(S(=O)(=O)NNC(=O)c2ccc(O)cc2)cc1 | inactive
80 | Nc1nnc(-c2cccc(Cl)c2Cl)c(N)n1 | inactive
81 | CCn1cc(C(=O)O)c(=O)c2cc3c(cc21)OCO3 | inactive
82 | CCCn1c(N)c(C(=O)COC(=O)c2c(C)noc2C)c(=O)n(C)c1=O | inactive
83 | Cc1ccccc1-n1c(=O)c2ccccc2n2cnnc12 | inactive
84 | O=C(O)Cn1cc(C(=O)c2ccco2)c2ccccc21 | inactive
85 | Cc1cc(C(=O)COC(=O)CNC(=O)c2ccco2)c(C)n1Cc1ccco1 | inactive
86 | COc1ccc(N2CCN(C(=O)C3CCCO3)CC2)cc1 (configuration not stated) | inactive
87 | Cc1ccc(C)n1-c1cccc(N)c1 | inactive
88 | Cc1cc(C(=O)N/N=C/c2ccc[nH]2)no1 | inactive
89 | CC(=O)N/N=C/c1ccc(OCCOc2ccc(Br)cc2)cc1 | inactive
90 | N/C(=N\OC(=O)c1ccc(F)cc1)c1nonc1N | inactive
91 | CCOC(=O)C1=C(C)N(CCO)C(=O)NC1c1cccc(O)c1 (configuration not stated) | inactive
92 | Cc1cc(C)n(-c2ccc(C(=O)OCC(=O)Nc3ccc([N+](=O)[O-])cc3)cc2)n1 | inactive

Row | Compound | outcome
93 | C=CCNC(=O)CC(=O)N/N=C/c1ccc(C(=O)OC)cc1 | inactive
94 | Cc1ccc(/C=N/NC(=O)Cn2cnc3ccccc32)o1 | inactive
95 | COc1ccc(OC)c(C(C(=O)NCc2ccco2)N(C(=O)Cn2nnc3ccccc32)C(C)C)c1 (configuration not stated) | inactive
96 | O=C(C1CCN(C2CC(=O)N(Cc3ccccc3)C2=O)CC1)N1CCCCCC1 (configuration not stated) | inactive
97 | Cc1ccc(S(=O)(=O)N2C(=O)CCC2C(=O)N2CCN(C)CC2)cc1 (configuration not stated) | inactive
98 | CCn1cc(C(=O)NCCCN(C)C)c(=O)c2cc(F)c(N3CCN(C)CC3)cc21 | inactive
99 | Cc1cccc(-n2nc3c(c2NC(=O)c2ccco2)CSC3)c1C | inactive
100 | O=C(Nc1cccc(-c2cn3cccnc3n2)c1)c1ccco1 | inactive
101 | CC(=O)Nc1ccc(-n2nnnc2SCC(=O)Nc2cccc(NC(=O)c3ccco3)c2)cc1 | inactive
102 | O=C(NC1CCCCC1)n1c(=O)oc2ccc(Cl)cc21 | inactive
103 | Cc1ccc(C(=O)N2CC3(C(C)C)CN(C(=O)c4ccc(C)cc4)CC(C(C)C)(C2)C3=O)cc1 | inactive
104 | Cc1ccc(C(=O)C(OC(=O)COc2ccccc2C)c2ccccc2)cc1 (configuration not stated) | inactive
105 | COC(=O)c1cc(C#N)c(Oc2ccc(F)cc2)nc1C | inactive
106 | Nc1nc(Nc2ccc(Cl)cc2)n[nH]1 | inactive
107 | COC(=O)CSc1nc(SCc2ccccc2Cl)nc2c1CCCC2 | inactive
108 | CCCCCNS(=O)(=O)c1cc(C)ccc1OC | inactive
109 | CCCCn1nnnc1NCc1cc(OC)c(OC)cc1OC | inactive
110 | COc1ccc(C(C)C)cc1S(=O)(=O)Nc1ccc(Cl)cn1 | inactive
111 | C=CCNC(=O)C(=O)NN=C1CCN(C)CC1 | inactive
112 | COc1ccc(N2CCN(C(=O)Nc3ccc(S(=O)(=O)N(C)C)cc3)CC2)cc1 | inactive
